Hits are enriched below; roughly 0.99% of the tested compounds scored in any of these assays.
AmpC inh no detg: qHTS Inhibitors of AmpC Beta-Lactamase (assay without detergent). P00811. AmpC nitrocefin hydrolysis, absorbance 480 nm, 0.0001% Triton. Potency, µM (doses to about 57.1 µM), without a hit: top-dose activity change, negative = inhibition, most hits filed as inhibitors. 0.52% of 330,000 active;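 also: plate controls were no compound for no effect and no enzyme for full effect; nearly all actives have a fitted effect of over 20% in size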
Target sequence (P00811 whole entry, looked up): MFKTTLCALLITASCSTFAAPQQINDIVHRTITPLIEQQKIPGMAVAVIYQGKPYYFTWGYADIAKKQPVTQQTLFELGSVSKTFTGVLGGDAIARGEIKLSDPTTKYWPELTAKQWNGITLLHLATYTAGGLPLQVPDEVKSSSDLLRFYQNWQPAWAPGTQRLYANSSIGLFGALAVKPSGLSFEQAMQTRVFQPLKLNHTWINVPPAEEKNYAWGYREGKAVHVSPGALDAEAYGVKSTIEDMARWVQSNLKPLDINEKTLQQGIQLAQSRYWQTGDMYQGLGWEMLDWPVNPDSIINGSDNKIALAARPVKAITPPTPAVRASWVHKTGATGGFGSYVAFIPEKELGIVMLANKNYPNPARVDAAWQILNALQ
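20 mM phosphate pH 7.0 + 0.01% (detergent screen) or 0.0001% Triton X-100; 5.3 nM AmpC reagent; cpd preinc 15 min RT; nitrocefin (800 uM stock) to start; A480 q20 s × 4 min; Activity was normalised to no-enzyme and no-compound control wells.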
AMA1 RON2 block: qHTS for Inhibitors of AMA1-RON; Towards Development of Antimalarial Drug Lead: Primary Screen; Plasmodium falciparum AMA1 (3D7) - RON2 peptide interaction; AlphaScreen AMA1-biotinylated RON2 peptide binding; Potency, µM (titrated, usually from 58.2 µM), for the others: at the highest dose activity change, negative = inhibition, most hits filed as inhibitors; 0.2% of 360,000 active; AID 720542, 2013;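 also: 0% = vehicle wells and -100% = peptide control; nearly all actives have a fitted effect of over 45% in size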
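AMA1 (3D7) with his tag at 25 nM final met compounds first, then biotinylated RON2 peptide at 25 nM; detection used donor plus acceptor beads, 10 µg/mL apiece, read by AlphaScreen after 30 min at room temperature.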
AmpC detergent: qHTS Inhibitors of AmpC Beta-Lactamase (assay with detergent); AmpC hydrolysis of nitrocefin, absorbance 480 nm, 0.01% Triton; Potency, µM (top dose mostly 114 µM), inactives show top-dose activity change, negative = inhibition, hits mostly inhibitors; 0.041% of 370,000 active;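 also: 0% = no-compound wells and -100% = no-enzyme wells; nearly all actives have a fitted effect of over 25% in size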
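AmpC (5.3 nM in the dispensed reagent) in 20 mM phosphate pH 7.0 with 0.01% (detergent screen) or 0.0001% Triton X-100 was preincubated with compounds for 15 min at room temperature. Nitrocefin was then added from an 800 uM solution, and hydrolysis was followed at 480 nm.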
NS1 function inh: qHTS Assay for Inhibitors of Influenza NS1 Protein Function; Potency, µM (series often up to 46.1 µM), for the others: top-dose activity, positive = more growth; 0.4% of 270,000 active; AID 2326, 2010; calls by dose curve; also: actives are rising curves; nearly all actives have a fitted effect of over 50% in size
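In this qHTS, NS1 from influenza A is expressed in budding yeast, where it slows growth. Cells are switched from glucose to 2% galactose medium (pH 6.0, -URA), treated with compound, and growth recovery is read at OD600.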
SARS PLpro yeast: qHTS of Yeast-based Assay for SARS-CoV PLP; S. cerevisiae expressing SARS-CoV PLpro, growth rescue; Potency, µM (titrated, usually from 32.9 µM), inactives show top-dose activity, positive = growth rescue, usual class: activators; 0.19% of 330,000 active; AID 485353, 2010; calls by dose curve; also: 0% is about no effect; nearly all actives have a fitted effect of over 55% in size
An asterisk follows results filed as active; ? = inconclusive; / = no result shown. Unless noted, calls follow the shape of the dose curve; as a rule, active = well fitted curve in the direction sought with a large enough effect; inconclusive = small, poorly fitted or top-dose-only effect, or another doubt; inactive = no such curve, though single readings can be large; an effect the other way counts as inactive or inconclusive. Potency is read from the fitted curve at half-maximal effect.

SMILES	AmpC inh no detg	AMA1 RON2 block	AmpC detergent	NS1 function inh	SARS PLpro yeast
Cn1c(=O)cc(SCC(=O)Nc2cccc(C#N)c2)c2ccc(Cl)cc21	/	/	-5%	/	/
CCc1cc(/C(Cc2ccccn2)=N\Nc2ccccc2)c(O)cc1O	25µM*	87%	-2%	7%	-1%
COc1ccc(CC(=O)Nc2cccc(C(=O)O)c2C)cc1	4µM*	-1%	2%	?	4%
O=C(CSc1nccn1Cc1ccccc1)NC1CCCC1	13%	-2%	2%	5%	13µM*
CCN1CCN(CCCNC(=O)c2cc3c(=O)n(C)c4ccccc4c3s2)CC1	/	/	6%	/	/
COCCCNC(=O)C1CCN(S(=O)(=O)c2c(C)noc2/C=C\c2ccc(OC)cc2)CC1	33%	-10%	0%	-10%	0%
O=C(COC(=O)Cc1ccc(S(=O)(=O)N2CCCCC2)s1)Nc1ccc2c(c1)OCO2	-55%	-2%	?	3%	-3%
O=c1c2c(-c3ccco3)csc2nc(SCc2cn3cccnc3n2)n1-c1ccccc1	47%	16µM*	?	-1%	-2%
Nc1n[nH]c2cc(=O)n(-c3cccc(C(F)(F)F)c3)nc12	-11%	49%	5%	/	0%
O=C(CN1C(=O)CCc2cc(S(=O)(=O)N3CCOCC3)ccc21)Nc1cccc(Cl)c1	/	/	-4%	/	/
Cc1ccc(NC(=O)Nc2cc(S(=O)(=O)N(C)C)ccc2C)cc1	25µM*	0%	-8%	/	0%
CCC(=O)C1=C(c2cccc([N+](=O)[O-])c2)N(C(=O)CC)n2c(nnc2-c2ccccc2)S1	/	/	7%	/	/
CCCOc1ccc(/C=N/NC(=S)Nc2ccccc2[N+](=O)[O-])c(O)c1	-45%	45%	-9%	21%	10µM*
Cc1nnc(SCc2ccc(Cl)c(Cl)c2)s1	-1%	34%	12%	-8%	-1%
COc1ccc(CCNC(=O)c2csc3c2CCCCC3)c(OC)c1	/	/	-5%	/	/
COc1cc2c(cc1[N+](=O)[O-])-c1ccccc1C2	/	-20%	/	/	/
C#CCn1c(C2CC(=O)N(c3ccc(OC)cc3)C2)nc2ccccc21 (stereo not given)	/	/	8%	/	/
COc1ccc(-c2cn3nc(SCC(=O)Nc4cccc(C)c4C)ccc3n2)cc1	/	/	13%	/	/
O=C1NC(=O)N(c2ccc(Cl)cc2)C(=O)/C1=C\c1ccc(Sc2nc3ccccc3[nH]2)o1	18µM*	?	-8%	7%	4%
COc1ccc(S(=O)(=O)N2CCCC2CNC(=O)C(=O)NCc2ccccc2Cl)cc1 (stereo not given)	28µM*	-6%	-18%	/	2%
Cc1ccc(NC(=O)c2cc(C(=O)c3cc(Cl)ccc3O)cn(-c3ccc(C)cc3)c2=O)cc1	3.2µM*	-16%	-6%	23%	?
Cc1ccc([N+](=O)[O-])cc1S(=O)(=O)N1CCn2cccc2C1c1ccccc1F (stereo not given)	/	/	3%	/	/
COc1ccc(C(=O)/C=C/Nc2ccc([N+](=O)[O-])cc2C)c(OC)c1	1.3µM*	1%	1%	-2%	-4%
COc1cccc(C(=O)NCC(c2ccc(N(C)C)cc2)N2CCc3ccccc32)c1OC (stereo not given)	/	/	14%	/	/
CCn1cc(C(=O)Nc2cccc(Cl)c2)c2cc(OC)c(OC)cc2c1=O	/	/	0%	/	/
SMILES	AmpC inh no detg	AMA1 RON2 block	AmpC detergent	NS1 function inh	SARS PLpro yeast
COc1ccc(OC)c(NC2c3ccccc3C(=O)N2Cc2ccc3c(c2)OCO3)c1 (stereo not given)	-8%	16µM*	?	-34%	-9%
Cc1nc2cccnc2n1-c1cccc(C(=O)N2CCN(c3cccc(Cl)c3)CC2)c1	/	/	11%	/	/
O=C(/C=C/c1ccco1)Nc1ccc(-c2nc3ccccc3[nH]2)cc1	35µM*	-2%	-6%	15%	8%
CC1CCc2cc(F)ccc2N1S(=O)(=O)c1ccc(F)cc1 (stereo not given)	-17%	-2%	?	-18%	8.9µM*
C[C@H](C(=O)c1ccccc1)C(c1ccccc1)N1CCOCC1 (stereo not given in full)	/	/	/	0%	/
Cc1cc2nn(-c3ccc(F)cc3)nc2cc1NC(=O)c1cccc2c(Cl)cccc12	/	/	-2%	/	/
CCN1C(=O)/C(=C2/C=Cc3ccccc3N2CC)SC1=S	-6%	10µM*	3%	/	0%
CCOC(=O)c1c(C)[nH]c(=S)c(C#N)c1-c1ccc(Cl)cc1	28µM*	75%	-6%	?	26%
CN1CCc2cccc3c2[C@H]1Cc1ccc(O)c(O)c1-3	-48%	10µM*	?	-14%	-17%
Cc1ccc2nc(N=C(N)N)nc(C)c2c1	10µM*	18%	-2%	-5%	1%
Cn1cc(C(=O)NCc2ccc(Cl)cc2)c(=O)c2cc(S(=O)(=O)N3CCCCCC3)ccc21	/	/	0%	/	/
Cc1cc(C)c(C)c(N=Nc2nc3ccccc3n2C)c1C	-8%	11µM*	-9%	-22%	-51%
CC12CCC3C(CC=C4CC(O)CCC43C)C1C/C(=C\N1CCCC1)C2=O (stereo not given)	-12%	/	-8%	-31%	-1%
COc1cc(Br)c(C2CC(=O)Nc3cc4c(cc32)OCCO4)cc1OC (stereo not given)	/	/	-3%	/	/
COc1ccc(-c2cn3c(n2)sc2cc(C(=O)NCCc4ccccc4)ccc23)cc1	/	/	0%	/	/
COc1ccc(S(=O)(=O)CC(=O)c2cc3cccc(C)c3oc2=O)cc1	-58%	0%	2%	11%	-2%
CC(=O)c1cccc(NCc2ccccc2-c2nnc(-c3ccccc3)o2)c1	/	/	-4%	/	/
O=C(CS(=O)(=O)c1ccc(F)cc1)Nc1nccs1	32µM*	79%	?	/	-1%
Cc1nnc(SCc2nnc(-c3ccccc3Br)o2)n1-c1ccccc1	5.6µM*	4%	?	-3%	1%
O=C(O)c1cccc(NC(=O)C23CC4CC(C2)CC(n2cnc(Cl)n2)(C4)C3)c1	-16%	12%	-15%	9%	7%
Cc1ccccc1Nc1c(N)c(=O)oc2ccccc12	0.32µM*	-2%	2%	-2%	-4%
COc1ccc(NS(=O)(=O)c2ccc(N3CCCCS3(=O)=O)cc2)cc1Cl	/	/	21%	/	/
COc1ccc2c(c1)C1(Nc3ccccc3-c3nc4ccccc4n31)C(=O)N2 (stereo not given)	20µM*	-4%	-10%	-41%	27%
Cn1nnnc1SCCCNCc1cccc(OCc2ccccc2)c1	/	/	9%	/	/
CSc1ccccc1NC(=O)c1noc2c1CCC2	-57%	-8%	25µM*	-56%	-16%

Compound activity as filed in PubChem BioAssay.
